# Experimental data reported in PubChem BioAssay AID602410 (Johns Hopkins Ion Channel Center, 2012).
# The whole screen tested about 340,000 compounds, of which about 2,800 (0.82%) were called active.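 Rule for the calls: active = B-score under library mean minus 4 SD, starting fluorescence ratio at most library mean plus 5 SD; inactive = the rest.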 The full list was thinned out, with actives kept by preference.
# Target: Potassium channel subfamily K member 3 (Homo sapiens) (UniProt O14649)
# Experiment: blockers of TASK1 two-pore potassium channel – CHO cells, FluxOR thallium flux, B-score, primary screen (AID 602410);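 for B-score: more negative B-score means stronger inhibition of thallium flux through KCNK3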
# Conditions: CHO-KCNK3 thallium flux, FluxOR fluorescence, at 10 µM; hits give low values
# Chain of Potassium channel subfamily K member 3 (Homo sapiens) (O14649 whole entry, looked up): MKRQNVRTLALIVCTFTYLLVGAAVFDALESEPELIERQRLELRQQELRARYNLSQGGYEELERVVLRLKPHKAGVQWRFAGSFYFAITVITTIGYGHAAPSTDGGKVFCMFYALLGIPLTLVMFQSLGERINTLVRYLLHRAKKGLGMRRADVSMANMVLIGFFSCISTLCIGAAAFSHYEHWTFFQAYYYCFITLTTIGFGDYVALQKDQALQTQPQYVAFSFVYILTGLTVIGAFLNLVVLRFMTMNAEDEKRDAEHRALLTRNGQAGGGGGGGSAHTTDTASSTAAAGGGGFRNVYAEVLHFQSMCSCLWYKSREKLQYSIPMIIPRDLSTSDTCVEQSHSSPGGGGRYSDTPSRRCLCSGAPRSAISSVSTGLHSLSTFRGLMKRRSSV
row,SMILES,B-score
1,CCC(C)(C)NC(=O)C(c1ccc(O)cc1)N(Cc1ccco1)C(=O)CCC(=O)Nc1ccccn1 (stereo unspecified),inactive
2,COc1ccc(N(Cc2ccccc2)S(=O)(=O)c2cccc(C(=O)O)c2)cc1,inactive
3,O=C(COC(=O)CNS(=O)(=O)c1ccccc1)NC12CC3CC(CC(C3)C1)C2,inactive
4,Cc1nc2nc[nH]n2c(=O)c1NC(=O)c1cccc(OCC(C)C)c1,inactive
5,COCCCNC(=O)CCc1nc2cccnc2n1Cc1ccc(OC)cc1,inactive
6,COc1cccc(-n2c(=S)sc3c(=O)n(-c4ccccc4OC)c(SCC4OCCO4)nc32)c1,inactive
7,CCOC(=O)c1c(N)sc2c1CCCC2=O,inactive
8,O=C(Nn1c(SCc2ccc([N+](=O)[O-])cc2)nc2ccccc2c1=O)c1ccc(F)cc1,-9.24 (active)
9,O=C(/C=C/NNC(=O)c1cccc(Br)c1)c1ccccc1,-9.94 (active)
10,O=C(N/N=C/c1ccoc1)c1ccc(Cl)cc1Cl,inactive
11,O=C(NC(=S)N1CCCCC1c1cccnc1)c1ccccc1 (stereo unspecified),inactive
12,COC(=O)COc1ccc2c(c1C)O/C(=C\c1ccco1)C2=O,inactive
13,Nc1nnc(SCC(=O)NCC(=O)Nc2ccc(F)c(F)c2F)s1,inactive
14,O=S(=O)(Cc1noc(-c2ccc(OC(F)(F)F)cc2)n1)c1ccc(F)cc1,inactive
15,CCOc1ccc(OCCSc2nc3ccccc3n2CC(=O)O)cc1,inactive
16,CCN(c1ccccc1)S(=O)(=O)c1ccc(OCC(=O)N2CCCC2)cc1,inactive
17,Cc1ccccc1NC(=S)NNC(=O)c1cccc(Br)c1,inactive
18,COc1ccc(NC(=O)c2sccc2SCC#N)cc1,inactive
19,CC(=O)Nc1ccc(NC(=O)C(C)OC(=O)c2ccccc2C(=O)c2ccc(Cl)c([N+](=O)[O-])c2)cc1 (stereo unspecified),inactive
20,Clc1ccc(-c2cc(C3CCNCC3)[nH]n2)c(Cl)c1,inactive
21,COc1ccc(C(=O)CSc2nnnn2C)c(OC)c1,inactive
22,NS(=O)(=O)c1ccc(NC(=O)/C=C/c2ccccc2Cl)cc1,inactive
23,Cc1ccc(S(=O)(=O)NCc2cn3ccsc3n2)c(C)c1,-20.8 (active)
24,O=C(CN(CC1CCCO1)C(=O)CNS(=O)(=O)c1ccc(Cl)cc1)NCc1ccccc1 (stereo unspecified),inactive
25,O=C(NCCc1c[nH]c2ccccc12)c1cccc(Br)c1,-11.8 (active)
26,CSc1nccc(NC(=O)c2ccc(C(C)(C)C)cc2)n1,-10.4 (active)

row,SMILES,B-score
1,C=C(C)c1cccc(C(C)(C)NC(=O)N2CCN(c3ncccn3)CC2)c1,inactive
2,N#Cc1nc(Cc2cccc3ccccc23)oc1NCc1ccc2c(c1)OCO2,-13.5 (active)
3,COC(=O)C(C)Sc1ccc2nnc(-c3cccc(F)c3)n2n1 (stereo unspecified),inactive
4,COc1ccc2c(c1)c(=O)c(C(=O)c1ccc(Cl)cc1)cn2CC(=O)Nc1ccc(F)cc1,inactive
5,CCn1nnnc1SCC(=O)c1ccc(C)cc1C,inactive
6,Cc1ccc(NC(=O)c2sc3nc(N)c(C#N)cc3c2N)cc1,inactive
7,O=[N+]([O-])c1ccc2c(c1)Nc1nc3ccccc3nc1N2,inactive
8,CCc1nnc(NC(=O)c2cc(S(=O)(=O)N3CCCCC3)ccc2C)s1,inactive
9,O=Cc1c(Cl)cccc1Cl,inactive
10,C=CCN(N=Nc1cccc([N+](=O)[O-])c1)c1cccc([N+](=O)[O-])c1,-9.23 (active)
11,O=C(NCCCN1CCOCC1)c1ccc2c(c1)N(Cc1cccc(F)c1)C(=O)c1ccccc1S2,inactive
12,Cc1cccc(C(=O)OC(C)CN2CCN(C)CC2)c1 (stereo unspecified),inactive
13,O=C(CC(c1ccccc1)c1cc(Cl)ccc1O)NCCN1CCOCC1 (stereo unspecified),inactive
14,CCOC(=O)CSc1nc2c(sc(=S)n2CCc2ccccc2)c(=O)n1Cc1ccco1,-9.18 (active)
15,Cn1ccnc1-c1nnn(-c2ccc(F)cc2)n1,inactive
16,N#Cc1ccc(S(=O)(=O)NCC(=O)OCC(=O)NCCc2ccccc2)cc1,-11.3 (active)
17,CCOC(=O)N1CCN(Cc2nc(Cc3cccc(C(F)(F)F)c3)no2)CC1,inactive
18,CCN1CCN(c2c(Cl)cccc2NC(=O)c2ccc(Br)o2)CC1,inactive
19,COc1ccc(C(C(=O)NC(C)(C)C)N(C(=O)Cn2nnc3ccccc32)c2ccc(C(C)=O)cc2)cc1O (stereo unspecified),inactive
20,COC(=O)c1cc2c(ccn2C)n1C,inactive
21,Cc1cc(C)cc(NC(=O)C2CCCN(S(=O)(=O)c3ccc4[nH]c(=O)ccc4c3)C2)c1 (stereo unspecified),inactive
22,COc1ccc(C(=O)c2c3ccc([N+](=O)[O-])cc3[n+]([O-])n2CCCN)cc1,inactive
23,COc1ccc(CC(NC(C)=O)C(=O)N2CCN(C(=O)Nc3cccc(Cl)c3)CC2)cc1OC (stereo unspecified),inactive
24,Cc1cc(OCC(=O)NC2CCN(C)CC2)ccc1[N+](=O)[O-],inactive
25,O=C(CC1NCCc2ccccc21)Nc1cccc(Cl)c1 (stereo unspecified),-8.87 (active)
26,O=C(CSc1nc2ccccc2c(=O)n1Cc1ccc(F)cc1)NCC1CCCO1 (stereo unspecified),inactive

row,SMILES,B-score
1,Cc1ccc(CN(CC(=O)NCC2CCCO2)S(=O)(=O)c2ccc(C)cc2)cc1 (stereo unspecified),inactive
2,O=C(CSc1ccccc1)Nc1cc(Cl)ccc1Oc1ccccc1,inactive
3,O=C(COC(=O)Cc1ccccc1F)NCCc1ccccc1,inactive
4,Cc1csc2nc(O)c(C(=O)NCCN3CCOCC3)c(=O)n12,inactive
5,COc1cc(Cl)c(S(=O)(=O)N2CCN(Cc3ccc4c(c3)OCO4)CC2)cc1Cl,-11.5 (active)
6,Cc1ccc(S(=O)(=O)NNC(=S)NC(C)(C)C)cc1,inactive
7,Cc1ccc(C)c(C(=O)COC(=O)Cn2[nH]c(=O)c3ccccc3c2=O)c1,-9.1 (active)
8,COc1cccc(C(O)c2nc3ccccc3n2C)c1 (stereo unspecified),inactive
9,COc1ccc(Cc2nnc(N/N=C/c3ccccc3O)[nH]c2=O)cc1OC,inactive
10,CC(C)[C@H](NC(=O)Nc1ccc(S(N)(=O)=O)cc1)C(=O)O,inactive
11,Cc1cc(C)cc(OCC(=O)O/N=C(\N)Cc2ccc([N+](=O)[O-])cc2)c1,inactive
12,O=c1c(-c2ccc3c(c2)OCCO3)c(C(F)(F)F)oc2cc(O)cc(O)c12,inactive
13,CN(CC(=O)NCCc1ccc(S(N)(=O)=O)cc1)CC(=O)Nc1ccc(F)c(F)c1F,inactive
14,Cc1ccc(O)c(CCc2ccccc2)n1,inactive
15,COc1cccc(CNc2nc(C(F)(F)F)nc3ccccc23)c1,-9.39 (active)
16,COc1ccc(C(F)(F)F)cc1N/C=C\c1nnnn1-c1ccc(C)cc1,inactive
17,CC(C)(C)n1nnnc1C(c1cccs1)N(Cc1cccnc1)CC1CCCO1 (stereo unspecified),inactive
18,Cc1ccc(C(=O)N2CCCC(c3ccccc3)=N2)cc1,inactive
19,Cc1ccc(NCc2n[nH]c(=S)n2-c2ccccc2)cc1Cl,inactive
20,CC(C)(C)OC(=O)Nc1ccc([C@@H](NC(=O)OC(C)(C)C)C(=O)OC(C)(C)C)cc1,inactive
21,CSc1nnc2c(n1)OC(c1ccsc1)N(C(C)=O)c1ccccc1-2 (stereo unspecified),-9.55 (active)
22,CCSc1nsc(NC(=O)Nc2cccc(C(C)=O)c2)n1,inactive
23,CCC(C)(C)NC(=O)/C=C/c1cc(OC)c(OC)c(S(=O)(=O)N2CCc3ccccc32)c1,inactive
24,O=C(Nc1ccccc1N1CCCC1)c1ccc2ccccc2c1,-8.97 (active)
25,Cc1nc(CNS(=O)(=O)c2cc([N+](=O)[O-])ccc2C)cs1,inactive
26,CCCCNC(=O)C1(O)c2ccccc2NC(=O)N1c1ccc(Cl)cc1 (stereo unspecified),inactive

row,SMILES,B-score
1,CSc1cccc(NC(=S)N(Cc2ccccc2)Cc2ccccn2)c1,inactive
2,COc1ccc(-c2cc(C(=O)N3CCN(Cc4ccc5c(c4)OCO5)CC3)on2)cc1OC,inactive
3,CCCCCCCC(=O)NC(Nc1ccccc1OC)C(Cl)(Cl)Cl (stereo unspecified),inactive
4,O=C(c1cc(-c2ccc(O)cc2)on1)N1CCCc2ccccc21,-9.08 (active)
5,O=C(NCc1ccccc1)C1=C[C@@H](c2ccc(C(F)(F)F)cc2)C[C@@H](OCc2ccc(CO)cc2)O1,inactive
6,CC1CCCCC12NC(=O)N(CC(=O)OCc1c(F)cccc1Cl)C2=O (stereo unspecified),inactive
7,CSc1cccc(NC(=S)N(C(C)C)C(C)c2ccccn2)c1 (stereo unspecified),-10.1 (active)
8,CCOc1ccc(N(C)Cc2cc(=O)oc3ccc(OC)cc23)cc1,inactive
9,Cn1cc(Cl)c(C(=O)NNC(=S)Nc2cccc(Cl)c2)n1,inactive
10,CCN(CC(=O)Nc1ccc2c(c1)OCCO2)Cc1cc(=O)oc2cc(C)c(C)cc12,-8.72 (active)
11,O=C(Cn1nc(CNc2ccc(Cl)cc2)[n+]2c1CCCCC2)c1ccc(Cl)cc1,inactive
12,CCN(CC)C(=O)CN(c1cccc(OC)c1)S(=O)(=O)c1ccc(C)cc1,inactive
13,CCOc1ccc(-c2nc(N)ncc2-c2ccccc2OC)c(O)c1,inactive
14,C=CCNC(=O)c1ccccc1NC(=O)c1ccc(Cl)c(S(=O)(=O)Nc2cccc(C)c2C)c1,inactive
15,CCCCCCCCCCCCN1C(=O)CSC1c1cccnc1 (stereo unspecified),-18.4 (active)
16,FC(F)(F)c1cc(-c2cccs2)nc(NCc2ccco2)n1,inactive
17,O=C(NCCc1c[nH]c2ccccc12)c1cc2ccccc2oc1=O,inactive
18,COc1ccc(F)cc1C(=O)C1CCCN(C(=O)CCc2ccccn2)C1 (stereo unspecified),inactive
19,COc1ccc(Cl)cc1NC(=O)NC(C)C(C)(C)C (stereo unspecified),inactive
20,COc1ccc(NC(=O)c2cc3nc(-c4ccccc4)cc(C)n3n2)cc1OC,inactive
21,O=C1OC(Oc2ccc(Br)cc2)(c2ccccc2)c2ccccc21 (stereo unspecified),-10.1 (active)
22,COc1ccc2c(c1)c(=Cc1ccc(N(C)C)cc1)c1cc(-c3ccccc3)[n+](C)n12,-15.6 (active)
23,Cc1cc(C)cc(NC(=S)NCCc2c[nH]c3ccccc23)c1,inactive
